# Screening results (PubChem)
# G9a inh: qHTS Assay for Inhibitors of Histone Lysine Methyltransferase G9a; AID 504332, 2011; hit rate 8.8% among 350,000; Histone-lysine N-methyltransferase EHMT2 (Homo sapiens), Q96KQ7; Potency, µM (series often up to 102 µM), hits mostly inhibitors; G9a H3K9 monomethylation, AlphaScreen, 2 h; further: nearly all actives have a fitted effect of over 75% in size
# Target sequence (Q96KQ7 913-1193 limits assumed): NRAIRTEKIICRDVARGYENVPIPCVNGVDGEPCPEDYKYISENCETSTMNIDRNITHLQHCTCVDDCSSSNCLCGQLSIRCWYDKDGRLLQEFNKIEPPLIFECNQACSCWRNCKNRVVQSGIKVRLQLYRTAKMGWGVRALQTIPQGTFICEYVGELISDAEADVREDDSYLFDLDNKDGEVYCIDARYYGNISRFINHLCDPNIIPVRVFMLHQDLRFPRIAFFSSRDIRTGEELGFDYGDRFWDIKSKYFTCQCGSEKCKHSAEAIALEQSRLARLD
#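 AlphaScreen read-out: biotin-H3K9 peptide (500 nM) methylation by 20 nM enzyme with 20 uM SAM, 2 h at room temperature after 15 min compound preincubation; anti-monomethyl H3K9 antibody plus donor/acceptor beads, 10 min dark.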
# Sfp inh: qHTS Assay for Inhibitors of Bacillus subtilis Sfp phosphopantetheinyl transferase (PPTase). Potency, µM, hits mostly inhibitors. AID 1490, 2009. hit rate 3.5% among 310,000. Biochemical Sfp PPTase activity, qHTS;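 further: the enzyme is Sfp with the accession as filed and its product quenches rhodamine fluorescence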
#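 Sfp 15 nM + cpd, 15 min RT; start w/ rhodamine-CoA 5 uM, BHQ-2-YbbR 12.5 uM (final); 50 mM Hepes pH 7.6, 10 mM MgCl2, 0.01% NP-40, 0.01% BSA; read 525/598 nm at 0 and 30 min.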
# Coupling enz: qHTS Assay for Inhibitors of Fructose-1,6-bisphosphate Aldolase from Giardia Lamblia: Coupling assay counterscreen; coupling enzyme system counterscreen, AmpLite Red fluorescence; activity change, negative = inhibition, % at 58.2 µM, hits read low; hit rate 0.67% among 290,000; in the data active means activity change below about -30%
#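 Coupling enzymes only (glyceraldehyde-3-phosphate) + compound, at 57.5 uM final, 10 min RT; add substrate/coupling/AmpLite Red mix, 20 min RT; fluorescence ex 525/em 598 nm. Actives flag coupling-system interference.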
# Tau ThT inhib: qHTS for Inhibitors of Tau Fibril Formation, Thioflavin T Binding; Microtubule-associated protein tau (Homo sapiens), P10636; recombinant tau K18 P301L, heparin-induced fibrillization, ThT fluorescence; Potency, µM (doses to about 57.4 µM), hits mostly inhibitors; hit rate 2.1% among 270,000; AID 1460, 2008; further: nearly all actives have a fitted effect of over 55% in size
# Target sequence (P10636 561-689 P618L limits assumed): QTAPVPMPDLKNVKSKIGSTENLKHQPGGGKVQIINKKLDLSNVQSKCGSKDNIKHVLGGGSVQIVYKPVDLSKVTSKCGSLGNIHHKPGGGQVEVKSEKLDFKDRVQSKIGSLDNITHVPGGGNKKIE
#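 Recombinant human tau K18 fragment […] carrying P301L, 15 uM unlabeled plus 0.24 uM Alexa 594-labeled, was fibrillized with 20 uM heparin in 100 mM sodium acetate pH 7 for 6 hr at 37 C; 30 uM ThT fluorescence read after 1 hr.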
# Tau fluor counter: Counterscreen qHTS for Inhibitors of Tau Fibril Formation, Fluorescence Polarization | hit rate 0.93% among 280,000 | AID 1463, 2008 | tau K18 P301L (four-repeat tau fragment) Alexa594 fluorescence, heparin fibrillization | Potency, µM (series often up to 57.7 µM); further: nearly all actives have a fitted effect of over 55% in size
#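 Human K18 P301L tau (15 uM unlabeled plus 0.24 uM Alexa 594-labeled, final) in 100 mM sodium acetate pH 7 was mixed with compound and 20 uM heparin and incubated 6 hr at 37 C.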
# Tau FP inhib: qHTS for Inhibitors of Tau Fibril Formation, Fluorescence Polarization. K18 P301L tau heparin fibrillization, Alexa594 FP, 6 h. Potency, µM (highest dose often 57.7 µM), hits mostly inhibitors. hit rate 0.39% among 280,000; further: nearly all actives have a fitted effect of over 55% in size
#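 FP of Alexa 594-tau after heparin (20 uM) induction. Substrate: human K18 P301L, 15 uM unlabeled, 0.24 uM labeled. Buffer 100 mM sodium acetate pH 7. 6 hr, 37 C.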
# Hits are given with their value; – = inactive; ? = inconclusive; · = no result shown; [ ] = another dose, or the depositor's remark. Sampled rows, rich in hits. Any-hit rate of the full collection: about 11%. Unless noted, the call rests on the fitted dose curve; in most records, active means well fitted curve in the direction sought with a large enough effect; inconclusive means small, poorly fitted or top-dose-only effect, or another doubt; inactive means no such curve, though single readings can be large; an effect the other way counts as inactive or inconclusive.
SMILES,G9a inh,Sfp inh,Coupling enz,Tau ThT inhib,Tau fluor counter,Tau FP inhib
CCOc1ccc(NC(=O)/C(C#N)=C/c2ccc(N3CCCC3)c(C)c2)cc1,–,–,–,–,–,–
Cc1ccccc1C(=O)Nc1ccc(C(=O)OCc2cc(=O)n3nc(C(C)C)sc3n2)cc1,–,·,·,–,–,–
CN1C(=O)NC(c2cccc(F)c2)C2=C1CC(C)(C)CC2=O (centres undefined),–,–,–,·,·,·
CCc1cccc(NC(=O)C2CCCN2S(=O)(=O)c2ccc3nc(-c4ccccc4)[nH]c3c2)c1 (centres undefined),–,·,·,–,14.1µM[quencher],31.6µM
Cc1cc(C(=O)OCC(=O)Nc2sc3c(c2C#N)CCC(C)C3)c2ccccc2n1 (centres undefined),45µM,?,–,?,–,–
COc1ccc2c(c1)c(=O)oc1cc(OCC(=O)N3CCC(C)CC3)ccc12,8.9µM,–,–,–,–,–
CCOC(=O)c1c(C)[nH]c(-c2csc(C)n2)c1C,?,–,–,?,–,–
COc1ccc(-c2c3c(=O)n(C)c(=O)n(C)c3cn2Cc2cccnc2)cc1,10µM,–,–,?,–,–
CSc1ccccc1OCc1cc(C(=O)N(C)C(C)c2nc(C)cs2)no1 (centres undefined),–,–,·,·,·,·
Oc1ccc(N=Nc2ccc3ccccc3c2)cc1,–[0.501 µM],–,–,·,·,·
COc1cc(OC)c(OC)cc1CN1CCc2ccccc2C1,13µM,–,–,–,–,–
COc1ccccc1CN(C)C(=O)C(NC(=O)Cc1cccc2ccccc12)C(C)C (centres undefined),7.94µM,–,–,·,·,·
Cn1c(=O)c2c(nc(NCCCCO)n2Cc2ccccc2Cl)n(C)c1=O,–,·,·,–,–,–
CCCCc1ccc(C2C3=C(CC(C)(C)CC3=O)NC3=C2C(=O)c2ccccc23)cc1 (centres undefined),?,–,–,–,?,–
CC(C)c1ccc(S(=O)(=O)c2cn(Cc3ccc(F)cc3)c3cc4c(cc3c2=O)OCO4)cc1,–,–,–,–,–,–
Cc1[nH][nH]c(=O)c1C(c1ccc(N(C)C)c(Br)c1)c1c(C)[nH][nH]c1=O,·,–,–,?,–,–
CCc1cc(=O)oc2c(CNCc3ccccc3F)c(O)c(Cl)cc12,50µM,–,–,·,·,·
C=CCOCC1CN2C(CCC(C)C2c2ccc(Br)cc2)C(=O)O1 (centres undefined),·,–,–,–[11.5 µM],–[11.6 µM],–[11.6 µM]
CCC(=O)Nc1ccc(S(=O)(=O)NCc2cccn2Cc2cccc(C)c2)cc1,–,·,·,–,?,–
Cc1cc(NC(=O)c2ccccc2)cc(NC(=O)c2ccccc2)c1C,·,–,–,·,·,·
CC(C)[C@H](NC(=O)c1ccco1)C(=O)OCc1cc(=O)n2c(n1)sc1ccccc12,45µM,–,–,–,–,–
Cc1ccc(NS(=O)(=O)c2cc([N+](=O)[O-])ccc2NNC(=S)Nc2cc(C)ccc2C)c(C)c1,2.5µM,–,–,?,13µM[quencher],–
Cc1[nH]n(-c2ccccc2)c(=O)c1C(C[N+](=O)[O-])c1ccccc1Cl (centres undefined),?,–,–,–,–,–
c1ccc(C2CCC(N3CCN(c4ccccc4)CC3)CC2)cc1 (centres undefined),56µM,–,–,·,·,·
COc1ccc2c(c1)c1c(c(=O)n(-c3ccc(F)c(Cl)c3)c(=O)n1Cc1cccc(C)c1)n2C,–,·,·,–,–,–
SMILES,G9a inh,Sfp inh,Coupling enz,Tau ThT inhib,Tau fluor counter,Tau FP inhib
COc1ccc(NC(=S)N2CCc3ccccc32)cc1OC,50µM,–,·,·,·,·
COC(=O)C1(CCSC)NC(c2ccccc2F)C2C(=O)N(c3ccc4c(c3)OCCO4)C(=O)C21 (centres undefined),–,–,–,–,–,–
Cc1cccc(CNC(=O)CCCN2C(=O)COc3ccc(C)cc32)c1,–,·,·,–,–,–
CCN1/C(=C/C(C)=C/c2sc3ccccc3[n+]2CC)Sc2ccccc21,18µM,32µM,–,1.6µM,0.45µM[fluorescent],?
COC(=O)c1cc(O)c(O)c(O)c1,40µM,?,–,–,–,–
COC(=O)c1sc(-c2ccc(C(C)(C)C)cc2)cc1NC(=O)CCC(=O)O,71µM,–,–,·,–,–
COc1ccc(N2CCN(C(=O)CCC(=O)N3CC(C)Oc4ccc(C)cc43)CC2)cc1 (centres undefined),44.7µM,–,–,·,·,·
CCc1ccccc1NC(=O)CCCN1C(=O)CCn2nc(-c3cn(C)c4ccccc34)cc21,–,·,·,?,–,–
CN(C)CCCNc1ncnc2scc(-c3ccccc3)c12,3.98µM,–,–,–,–,–
CN(CCO)c1ncnc2c1sc1nc(N3CCOCC3)c3c(c12)CCC3,–,–,–,–,–,–
CCCn1c2ccccc2c2nnc(SCc3[nH]c(=O)[nH]c3C(=O)CCCCC(=O)OCC)nc21,?,25µM,–,?,–,–
Cc1c(S(=O)(=O)c2ccccn2)c(N)n(Cc2ccccc2Cl)c1C,·,–,–,·,–,–
O=C1c2cccc3c([N+](=O)[O-])ccc(c23)C(=O)N1c1ccc(Cl)cn1,?,–,–,?,?,–
CCN(CC)S(=O)(=O)c1ccc(OC)c(NC(=O)c2cc3c(=O)n4ccccc4nc3s2)c1,40µM,–,–,–,–,–
Cc1cccc(N2CCN(C(=O)c3ccc4c(c3)c(C)c(C)n4C)CC2)c1C,–,·,·,–,–,–
NC(=O)C1CN(S(=O)(=O)c2ccc(Cl)cc2F)c2ccccc2O1 (centres undefined),79µM,–,–,·,·,·
COc1ccc(C2=NO[C@@H]3[C@@H]4C[C@@H]([C@H]5C(=O)N(c6ccc7c(c6)OCO7)C(=O)[C@@H]45)[C@H]23)cc1OC,–,–,–,–,–,–
O=[N+]([O-])c1ccc2c(c1)/C(=N\O)c1ccccc1-2,–,–,–,?,?,–
Cc1ccc(-n2nnnc2C(Cl)(Cl)c2nnnn2-c2ccc(C)cc2)cc1,?,3.2µM,–,8.9µM,–,16µM
CC(/C=C1\SC(=S)N(CCC(=O)Nc2cccc(C(=O)O)c2)C1=O)=C\c1ccccc1,45µM,–,–,·,·,·
COc1cc(CN2CCC(C(=O)N3CCCC(C)C3)CC2)cc(OC)c1O (centres undefined),7.9µM,–,–,–,–,–
CC(C)c1ccc(NC(=O)c2sccc2-n2cccc2)cc1,–,–,–,?,?,–
C/C(=N\OC(=O)c1c(-c2c(F)cccc2Cl)noc1C)c1nccs1,–,–,–,–,–,–
COc1ccc(NC(=O)CSc2nnc(NC(=O)Nc3ccccc3)s2)cc1OC,–,·,·,?,?,?
